Rows were chosen to be rich in hits. Some 3.1% of all compounds tested hit in one or more screens of this group.
NadD block = inhibitors of S. aureus NadD, primary screen, biochemical, colorimetric, uHTS; Nicotinate-nucleotide adenylyltransferase NadD (Staphylococcus aureus N315); purified NadD enzyme, colorimetric absorbance read-out; inhibition, % at 20 µM; actives 0.78% (n = 360,000); AID 602399, 2012; in the data active = inhibition above about 26%
ATG4B inh = ATG4B protease inhibitors, primary screen, biochemical, fluorescence, uHTS; Cysteine protease ATG4B (Homo sapiens), Q9Y4P1; ATG4B cleavage of LC3-PLA2, NBD-HPC fluorescence, 1 h; inhibition, % at 8.33 µM; actives 0.51% (n = 340,000); in the data active = inhibition above about 40%
Target sequence (Q9Y4P1 whole entry, looked up): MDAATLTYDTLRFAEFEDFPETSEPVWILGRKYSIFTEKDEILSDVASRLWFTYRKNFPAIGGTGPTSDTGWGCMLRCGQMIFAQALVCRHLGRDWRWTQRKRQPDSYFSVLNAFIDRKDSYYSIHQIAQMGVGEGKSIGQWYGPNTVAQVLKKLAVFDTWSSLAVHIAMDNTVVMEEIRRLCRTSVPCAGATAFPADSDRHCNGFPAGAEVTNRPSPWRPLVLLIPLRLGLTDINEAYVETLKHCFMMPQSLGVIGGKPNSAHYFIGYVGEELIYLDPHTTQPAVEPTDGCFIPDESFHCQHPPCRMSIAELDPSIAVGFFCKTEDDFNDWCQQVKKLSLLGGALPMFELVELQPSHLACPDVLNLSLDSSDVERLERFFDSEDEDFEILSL
Calb FLC = C. albicans growth inhibition with fluconazole, primary screen, CaCi-2 strain, Alamar Blue fluorescence; C. albicans CaCi-2 (fluconazole-resistant clinical isolate) + fluconazole, 48 h; growth inhibition, % (test concentration not listed); actives 0.57% (n = 300,000); AID 1979, 2009;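 active = growth inhibition above about 58% in most replicates, limit read from the data, passing the limit was not always enough; inconclusive = exactly half the replicates above a set limit; inactive = most replicates below a set limit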;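 note: all wells also contain fluconazole at 8 µg/ml as a sub-toxic cotreatment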
FAS TE block = FAS thioesterase domain inhibitors, primary screen, biochemical, fluorescence intensity, uHTS. Fatty acid synthase (Homo sapiens), P49327. recombinant FAS-TE, OMFH fluorogenic substrate, fluorescence endpoint. inhibition, % at 15 µM. actives 0.67% (n = 360,000). AID 602261, 2012;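 active = compounds whose normalised, plate-corrected inhibition of enzyme fluorescence in the single-dose primary screen is 50% or more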
Mot1-301 SUMO = yeast Mot1-301 growth rescue at high temperature, primary screen, SUMOylation pathway inhibitor project, S. cerevisiae, ATP luminescence, 38.5C. growth rescue, % at 18.8 µM. actives 1% (n = 320,000). S. cerevisiae Mot1-301 growth rescue; percent above DMSO median, 100 means doubled;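 active = every valid replicate shows activation above 250% relative to neutral control wells; inactive = the rest, any valid replicate at or below 250%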
Large screens that a line does not name were inactive.

c1cc2c3c(cccc3c1)NC1(CCC3(CC1)Nc1cccc4cccc(c14)N3)N2	NadD block 51
CCCC(=O)NC(c1ccco1)c1cc(Cl)c2cccnc2c1O (configuration not stated)	none
CC(=O)c1ccc(NC(=O)CN2C(=O)/C(=C/C(C)=C/c3ccccc3)SC2=S)cc1	NadD block 31 (no result: Calb FLC, Mot1-301 SUMO)
CC(C)C[C@@]12C(=O)N(c3cccc(F)c3)C(=O)N1[C@H](c1ccc(F)cc1)[C@@H]1C(=O)N(C3CCCCC3)C(=O)[C@@H]12	FAS TE block 82.5
COc1ccc(C(C)=O)c(OCC(=O)NCCC2=CCCCC2)c1	none (no result: ATG4B inh, Calb FLC, Mot1-301 SUMO)
COc1cccc(C(=O)OCC(=O)NCC2CCCO2)c1 (configuration not stated)	none (no result: Calb FLC)
C[C@@H]1CC=C[C@H]2[C@H]1C(=O)N(Cc1ccccc1)[C@H]2c1ccoc1	none
COc1ccc(S(=O)(=O)N(C)c2ccc(C(=O)N3CCC(C(N)=O)CC3)cc2)cc1OC	Mot1-301 SUMO 345.1
Cc1cnc(NC(=O)COc2cccc3c2OC(C)(C)C3)s1	Mot1-301 SUMO 255
Cc1noc(C)c1NC(=O)N(C)C[C@H]1Oc2ccc(NC(=O)NC3CCCCC3)cc2C(=O)N([C@H](C)CO)C[C@@H]1C	none (no result: Calb FLC)
CC(C)n1cc(CNC(=O)C2CCC(=O)N(Cc3ccccc3F)C2)cn1 (configuration not stated)	Mot1-301 SUMO 323.7
Cn1cc(/C=C/c2cc[n+](C)cc2)c2cc(Cl)ccc21	Calb FLC 82
O=C(Nc1ccc(N2CCCC2)cc1)c1ccc(Br)o1	NadD block 44
CC(C)C(=O)NC(c1cccs1)c1cc([N+](=O)[O-])c2cccnc2c1O (configuration not stated)	Calb FLC 90
Cc1cccc(Cn2c(O)c(N=NC(=S)Nc3ccccc3F)c3ccccc32)c1	Calb FLC 114 (no result: Mot1-301 SUMO)
O=C(CCCn1c(=O)[nH]c2ccsc2c1=O)Nc1ccc(F)cc1	none
O=C(NC(=S)NNC(=O)c1cc2ccccc2cc1O)c1ccco1	Calb FLC 83 (no result: Mot1-301 SUMO)
O=[N+]([O-])CC(c1ccccc1)P(=O)(c1ccccc1)c1ccccc1 (configuration not stated)	Calb FLC 94.4
COc1ccc(Cl)cc1S(=O)(=O)N1CCC(C(=O)NCCc2ccccc2)CC1	none
Cc1ccc(OCC(=O)NNC(=S)NC(=O)C2CC2)c(C)c1	Calb FLC 103 (no result: ATG4B inh)
NC(=O)C1CCN(CC(=O)Nc2cc(Cl)ccc2Oc2ccccc2)CC1	Mot1-301 SUMO 321.2
CCCC(=O)NC(c1ccccc1OC)c1ccc2cccnc2c1O (configuration not stated)	Calb FLC 101
COc1ccc(C)cc1NC(=O)NNC(=O)c1cc2ccccc2cc1O	Calb FLC 93
CCCCc1cc(=O)oc2cc(OCC(=O)N[C@@H](Cc3ccccc3)C(=O)O)ccc12	Mot1-301 SUMO 523
Cc1ccc(C)c(OCC(=O)NNC(=O)CSC(=S)N2CCCC2)c1	Mot1-301 SUMO 332
COc1ccc(-c2nc(C#N)c(N3CCCCCC3)o2)cc1OC	Mot1-301 SUMO 348
C#CCOCCOCCOCCNc1nc(N2CCN(C(=O)CCCCCCCCCCNC(=O)[C@H](CCCCN)n3cc(CCO)nn3)CC2)nc(N2CCN(C(=O)CCCCCCCCCCNC(=O)[C@H](CCCN=C(N)N)n3cc(C[C@@H](C)CC)nn3)CC2)n1	NadD block 44, ATG4B inh 70 (no result: Calb FLC)
Cc1sc2ncnc(N3CCC(C(=O)NNC(=O)COc4ccccc4Cl)CC3)c2c1C	none
COc1ccc(O)c(/C=N/NC(=O)c2c(C)nnn2-c2nonc2N)c1	Calb FLC 63
CCn1c2ccccc2c2cc(NC(=O)C(C)C)ccc21	Calb FLC 96
COCCNc1nc(NCc2cccc(OC)c2)c2sc(-c3ccccc3)cc2n1	none (no result: ATG4B inh, Calb FLC, Mot1-301 SUMO)
O=S(=O)(c1cccc2nsnc12)N1CCCCC1	none
COc1ccc([C@@H]2[C@@H]3C(=O)N(C(C)(C)C)C(=O)[C@@H]3[C@]3(Cc4ccccc4)C(=O)N(c4ccc(Br)cc4)C(=O)N23)cc1	none
Cc1ccc2nc(Cl)c3nnnn3c2c1	Calb FLC 96.8, Mot1-301 SUMO 381.6
CCCCC(=O)NC(=S)Nc1cccc(NC(=O)c2ccco2)c1	Calb FLC 89.0
Cc1ccc(Sc2ncccc2[N+](=O)[O-])cc1	none
CCCNC(=O)NC(=O)COC(=O)CNS(=O)(=O)/C=C/c1ccccc1	none
O=c1c(F)cn(C2CCCO2)c(=O)n1Cc1c(F)cccc1Cl (configuration not stated)	Calb FLC 107
COc1ccc(N=C2C(=Nc3ccc(OC)cc3)N(c3ccc(OC)cc3)C(=S)N2C(=O)c2ccc(OC)cc2)cc1	none
CS/C(=N\S(=O)(=O)c1cccs1)Nc1ccc(Br)cc1F	Calb FLC 101
CNC(=O)c1cc2cccc(OC)c2oc1=O	none
O=C(CNC(=O)c1ccc(Cl)cc1)NCCCn1ccnc1	none
O=C(Nc1cccc(Cl)c1)Nc1nccs1	Calb FLC 80
O=C1c2cc(Br)ccc2N(Cc2ccc(Br)cc2)S(=O)(=O)C1c1cc(Cl)c(Cl)cc1[N+](=O)[O-] (configuration not stated)	NadD block 32, ATG4B inh 68, FAS TE block 82 (no result: Calb FLC)
Cc1cc(C)n2nc(SCCOc3ccccc3)nc2n1	none (no result: Mot1-301 SUMO)
O=C1CC(c2ccc(F)cc2)CC(O)=C1C=NCCN1CCNCC1 (configuration not stated)	Mot1-301 SUMO 301
COc1ccc([N+](=O)[O-])cc1/C=N/Nc1nc(N2CCCCC2)nc(N2CCCCC2)n1	none
CC(=O)Nc1cnc(-c2ccc3c(c2)OCO3)cn1	none (no result: ATG4B inh, Calb FLC, Mot1-301 SUMO)
CCOc1cc(N)c(Cl)cc1C(=O)NCC1CN(Cc2ccc(F)cc2)CCO1 (configuration not stated)	none
COc1c(Br)cc(Br)cc1/C=N/NC(=O)c1ccncc1	none
COC(=O)c1c(NC(=O)c2ccccc2F)sc(C(=O)N2CCOCC2)c1C	none
CCOC(=O)N1CCN(C(=O)CNC(=O)c2nn(-c3ccc(OC)c(Cl)c3)c(=O)c3ccccc23)CC1	none
O=C(CCCN1C(=O)c2cccc3cccc(c23)C1=O)N1CCN(c2ncccn2)CC1	none (no result: Calb FLC)
CC(C)(C)c1ccc(CNC(=O)c2ccc3c(c2)NC(=O)CO3)cc1	Mot1-301 SUMO 331.4
CCCCNC(=O)/C=C1\Sc2ccccc2NC1=O	none
O=C(CN1CCCCC1)Nc1cc(Cl)ccc1Oc1ccccc1	none
CCN(CC)S(=O)(=O)c1ccc(C(=O)N2CCN(C(=O)c3ccco3)CC2)cc1	none (no result: Calb FLC)

Screens as filed in PubChem BioAssay.
